Laboratory results reported in PubChem BioAssay (EPA / NIEHS).
Calls of active or inactive are those of the source. How the source made its calls: active means hit-call score of the fitted dose curve at least 0.9, where 1 is the maximum; inactive means score below 0.9.

Experiments:
[1] = read-out: Transforming growth factor beta 1 (TGFb1), TGFB1 (gene 7040); assay: BSK_KF3CT_TGFb1: BioMAP Diversity Plus: KF3CT Assay for Transforming growth factor beta 1 (TGFb1) Biomarker Activity (AID 2283072); details: primary human keratinocytes with fibroblasts; actives raise or lower the signal
How it was run: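 ELISA quantifies TGF-b1 at 24 h post-dose in a primary human skin co-culture of keratinocytes and fibroblasts, with gain or loss judged against DMSO. Parallel SRB total-protein staining flags overt cytotoxicity.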

[2] = read-out: C-C motif chemokine 2 (Homo sapiens) (UniProt P13500); assay: BSK_KF3CT_MCP1: BioMAP Diversity Plus: KF3CT Assay for Monocyte Chemoattractant Protein 1 (MCP1/CCL2) Biomarker Activity (AID 2283073); details: primary human keratinocytes with fibroblasts; actives raise or lower the signal
How it was run: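 KF3CT skin co-culture (keratinocytes/foreskin fibroblasts), 24 h post-dose; MCP-1 by ELISA; gain/loss of signal fit bidirectionally vs DMSO baseline.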

[3] = read-out: Matrix Metallopeptidase 9 (MMP9), MMP9 (gene 4318); assay: BSK_KF3CT_MMP9: BioMAP Diversity Plus: KF3CT Assay for Matrix Metallopeptidase 9 (MMP9) Biomarker Activity (AID 2283074); details: primary human keratinocytes with fibroblasts; actives raise or lower the signal;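 on AC50: MMP9 protein level quantified by ELISA in the co-culture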
How it was run: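 MMP-9 quantified by ELISA after 24 h chemical treatment of primary human skin keratinocyte/fibroblast co-cultures; gain or loss fitted against DMSO, with parallel SRB staining (0.1% SRB, 560 nm) for overt cytotoxicity.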

[4] = read-out: urokinase plasminogen activator (uPA), PLAU (gene 5328); assay: BSK_KF3CT_uPA: BioMAP Diversity Plus: KF3CT Assay for urokinase plasminogen activator (uPA) Biomarker Activity (AID 2283075); details: primary human keratinocytes with fibroblasts; actives raise or lower the signal
How it was run: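 ELISA read-out of uPA 24 h after dosing human skin keratinocytes co-cultured with foreskin fibroblasts. Signal change fitted both ways relative to DMSO; sulforhodamine B on parallel cultures marks overt cytotoxicity.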

CD40, CD40 (gene 958) [5] = assay: BSK_LPS_CD40: BioMAP Diversity Plus: LPS Assay for CD40 Biomarker Activity (AID 2283076); details: primary human HUVEC with PBMC; actives raise or lower the signal
How it was run: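 ELISA readout of CD40 in HUVEC/PBMC co-culture (BSK_LPS system), 24 h post-dosing; bidirectional curve fit, DMSO baseline; parallel SRB total-protein staining for cytotoxicity.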

[6] = read-out: E-selectin (Homo sapiens) (UniProt P16581); assay: BSK_LPS_Eselectin: BioMAP Diversity Plus: LPS Assay for Eselectin Biomarker Activity (AID 2283077); details: primary human HUVEC with PBMC; actives raise or lower the signal
How it was run: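 ELISA readout of E-selectin, 24 h post-dose, HUVEC + PBMC co-culture (LPS system). Gain or loss of signal vs DMSO baseline, bidirectional fit.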

[7] = read-out: Interleukin-8 (IL8), CXCL8 (gene 3576); assay: BSK_LPS_IL8: BioMAP Diversity Plus: LPS Assay for Interleukin-8 (IL8) Biomarker Activity (AID 2283078); details: primary human HUVEC with PBMC; actives raise or lower the signal
How it was run: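 HUVEC + PBMC co-culture, LPS-activated; test chemicals dosed, IL-8 read by ELISA at 24 h. Bidirectional curve fit vs DMSO baseline (gain or loss of signal).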

[8] = BSK_LPS_SRB: Viability Assessment in the BioMAP Diversity Plus: LPS Assay (AID 2283079); details: primary human HUVEC with PBMC;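 further: total protein by sulforhodamine B absorbance as a cytotoxicity measure; measured one day after compound addition; fitted in both directions against DMSO so loss or gain of signal counts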
How it was run: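 HUVEC + PBMC co-culture, LPS-stimulated; compound 24 h. 10% TCA fix, 0.1% SRB stain, A560. Bidirectional fit vs DMSO.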

[9] = read-out: Interleukin-1 alpha (IL1a), IL1A (gene 3552); assay: BSK_LPS_IL1a: BioMAP Diversity Plus: LPS Assay for Interleukin-1 alpha (IL1a) Biomarker Activity (AID 2283080); details: primary human HUVEC with PBMC; actives raise or lower the signal
How it was run: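 HUVEC/PBMC co-culture, LPS system; 24 h after dosing; IL-1a by ELISA; gain or loss of signal fitted bidirectionally vs DMSO baseline.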

[10] = read-out: Monocyte Chemoattractant Protein-1 (MCP1), CCL2 (gene 6347); assay: BSK_LPS_MCP1: BioMAP Diversity Plus: LPS Assay for Monocyte Chemoattractant Protein-1 (MCP1) Biomarker Activity (AID 2283081); details: primary human HUVEC with PBMC; actives raise or lower the signal
How it was run: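 ELISA read-out of MCP-1 after 24 h chemical dosing of a human umbilical vein endothelial cell/peripheral blood mononuclear cell co-culture stimulated with LPS. Gain or loss of signal fitted relative to DMSO controls.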

[11] = read-out: Macrophage colony-stimulating factor (MCSF), CSF1 (gene 1435); assay: BSK_LPS_MCSF: BioMAP Diversity Plus: LPS Assay for Macrophage colony-stimulating factor (MCSF) Biomarker Activity (AID 2283083); details: primary human HUVEC with PBMC; actives raise or lower the signal
How it was run: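 HUVEC + PBMC co-culture (human primary), 24 h post-dose; M-CSF by ELISA; gain/loss of signal fitted bidirectionally vs DMSO baseline.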

[12] = read-out: Tissue Factor, F3 (gene 2152); assay: BSK_LPS_TissueFactor: BioMAP Diversity Plus: LPS Assay for Tissue Factor Biomarker Activity (AID 2283084); details: primary human HUVEC with PBMC; actives raise or lower the signal
How it was run: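 HUVEC/PBMC co-culture, LPS-activated; CD142 ELISA read 24 h post-dose; bidirectional curve fit vs DMSO negative control.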

[13] = read-out: Tumor necrosis factor (Homo sapiens) (UniProt P01375); assay: BSK_LPS_TNFa: BioMAP Diversity Plus: LPS Assay for Tumour Necrosis Factor alpha (TNFa) Biomarker Activity (AID 2283085); details: primary human HUVEC with PBMC; actives raise or lower the signal;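 on AC50: TNFa protein level quantified by ELISA in the co-culture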
How it was run: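 TNFa was quantified by ELISA in LPS-activated co-cultures of human endothelial cells and PBMC, 24 h post-dosing. Both increases and decreases versus DMSO were fitted.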

[14] = read-out: Vascular cell adhesion molecule 1 (VCAM1), VCAM1 (gene 7412); assay: BSK_LPS_VCAM1: BioMAP Diversity Plus: LPS Assay for Vascular cell adhesion molecule 1 (VCAM1) Biomarker Activity (AID 2283086); details: primary human HUVEC with PBMC; actives raise or lower the signal
How it was run: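 VCAM-1 quantified by ELISA in an LPS-activated co-culture of human endothelial cells and peripheral blood mononuclear cells, read 24 h post-treatment. Fitted in both directions versus DMSO; parallel SRB staining flags overt cytotoxicity.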

CD38, CD38 (gene 952) = assay: BSK_SAg_CD38: BioMAP Diversity Plus: SAg Assay for CD38 Biomarker Activity (AID 2283087); details: primary human HUVEC with PBMC; actives raise or lower the signal
How it was run: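 CD38 quantified by ELISA (fluorescence) in a superantigen-activated endothelial cell–PBMC co-culture at 24 h post-dose. Activity fitted in both directions relative to DMSO; parallel SRB and Alamar Blue cytotoxicity read-outs.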

CD40, CD40 (gene 958) [15] = assay: BSK_SAg_CD40: BioMAP Diversity Plus: SAg Assay for CD40 Biomarker Activity (AID 2283088); details: primary human HUVEC with PBMC; actives raise or lower the signal
How it was run: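 HUVEC/PBMC co-culture, 24 h post-dose; CD40 by ELISA, fluorescence intensity; bidirectional fit vs DMSO negative control.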

[16] = read-out: Monocyte Chemoattractant Protein-1 (MCP1), CCL2 (gene 6347); assay: BSK_SAg_MCP1: BioMAP Diversity Plus: SAg Assay for Monocyte Chemoattractant Protein-1 (MCP1) Biomarker Activity (AID 2283090); details: primary human HUVEC with PBMC; actives raise or lower the signal
How it was run: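 Values derive from bidirectional fitting of ELISA-measured MCP1 against DMSO controls. Readings were taken 24 h after dosing human vascular endothelial cells co-cultured with peripheral blood mononuclear cells under superantigen stimulation.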

[17] = read-out: E-selectin (Homo sapiens) (UniProt P16581); assay: BSK_SAg_Eselectin: BioMAP Diversity Plus: SAg Assay for Eselectin Biomarker Activity (AID 2283091); details: primary human HUVEC with PBMC; actives raise or lower the signal
How it was run: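 E-selectin ELISA readout at 24 h post-dosing in human umbilical vein endothelial cell/PBMC co-culture; gain or loss of signal fitted relative to DMSO baseline.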

[18] = BSK_LPS_PGE2: BioMAP Diversity Plus: LPS Assay for Prostaglandin E2 (PGE2) Biomarker Activity (AID 2283082); details: primary human HUVEC with PBMC; actives raise or lower the signal;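 on AC50: secreted prostaglandin E2 measured by ELISA in LPS-stimulated co-culture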
How it was run: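 PGE2 release measured by ELISA in an LPS-activated co-culture of human umbilical vein endothelial cells and peripheral blood mononuclear cells, read at 24 h post-dosing. DMSO served as baseline for bidirectional curve fitting.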

CD69, CD69 (gene 969) = assay: BSK_SAg_CD69: BioMAP Diversity Plus: SAg Assay for CD69 Biomarker Activity (AID 2283089); details: primary human HUVEC with PBMC; actives raise or lower the signal
How it was run: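 Values derive from bidirectional fitting relative to DMSO vehicle. Cells: umbilical vein endothelium plus peripheral blood mononuclear cells, treated 24 h before fluorescent ELISA for CD69.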

Measured: AC50

Chain of E-selectin (Homo sapiens) (P16581 whole entry, looked up): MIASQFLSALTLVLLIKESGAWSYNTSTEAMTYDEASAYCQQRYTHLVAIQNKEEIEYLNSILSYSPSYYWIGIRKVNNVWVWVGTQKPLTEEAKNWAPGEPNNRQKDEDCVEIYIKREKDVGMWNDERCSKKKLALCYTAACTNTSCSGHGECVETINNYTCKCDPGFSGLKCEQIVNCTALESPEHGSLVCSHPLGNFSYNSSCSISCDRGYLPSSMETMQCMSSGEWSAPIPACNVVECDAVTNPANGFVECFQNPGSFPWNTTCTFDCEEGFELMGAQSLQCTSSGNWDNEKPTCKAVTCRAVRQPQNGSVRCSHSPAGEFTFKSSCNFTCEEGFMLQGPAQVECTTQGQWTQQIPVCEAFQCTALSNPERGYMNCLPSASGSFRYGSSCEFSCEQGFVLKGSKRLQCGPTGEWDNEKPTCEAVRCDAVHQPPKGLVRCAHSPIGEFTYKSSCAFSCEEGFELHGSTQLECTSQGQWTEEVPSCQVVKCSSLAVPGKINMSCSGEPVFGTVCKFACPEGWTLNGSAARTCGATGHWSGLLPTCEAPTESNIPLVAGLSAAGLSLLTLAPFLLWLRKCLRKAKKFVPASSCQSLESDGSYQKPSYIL
Chain of Tumor necrosis factor (Homo sapiens) (P01375 whole entry, looked up): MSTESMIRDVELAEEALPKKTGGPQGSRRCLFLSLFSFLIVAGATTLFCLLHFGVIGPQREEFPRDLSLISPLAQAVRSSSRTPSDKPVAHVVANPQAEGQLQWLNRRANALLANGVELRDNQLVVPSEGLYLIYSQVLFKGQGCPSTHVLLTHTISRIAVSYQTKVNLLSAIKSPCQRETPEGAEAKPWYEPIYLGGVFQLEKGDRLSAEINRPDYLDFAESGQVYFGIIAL

CCCCCCCC=O
not listed: [18] | CD69, CD69 (gene 969)
inactive: all other assays above

Cc1oc(-c2ccccc2)nc1CCOc1cccc2c1ccn2CCC(=O)O
active: [18] 5.34 µM | [13] 0.655 µM
not listed: CD69, CD69 (gene 969)
inactive: all other assays above

CC(C)c1ccc(C(=O)N=C(N)N)cc1S(C)(=O)=O
inactive: all assays above

CCCCCCOCCO
not listed: [10]
inactive: all other assays above

Nc1ccccc1N
active: [3] 20 µM | CD40, CD40 (gene 958) [5] 5.79 µM | [18] 10.9 µM | [11] 3.97 µM | [14] 11.2 µM
not listed: CD69, CD69 (gene 969)
inactive: all other assays above

COCCOC[C@H](CC1(C(=O)NC2CCC(C(=O)O)CC2)CCCC1)C(=O)Oc1ccc2c(c1)CCC2 (stereo partly specified)
not listed: [10] | CD69, CD69 (gene 969)
inactive: all other assays above

COCCOCCOC
not listed: CD40, CD40 (gene 958) [15] | [18]
inactive: all other assays above
